This is a sample that favours compounds with a hit; in the whole collection about 4% have one here.
Bead autofluor: compound fluorescence in toxin protease inhibitor counterscreen; compound autofluorescence counterscreen, microsphere flow cytometry; active compounds read high; fluorescence intensity (no concentration beside the values); hit rate 3.1% among 360,000; AID 624483; in the data active = fluorescence intensity above about 16000; inconclusive = no clear call, values can overlap the other calls
DUSP3 inh: blocks human VHR1 dual specificity phosphatase; P51452; recombinant VHR phosphatase, pNPP absorbance; inhibition, % at 13.3 µM; hit rate 0.52% among 290,000; in the data active = inhibition above about 50%
Anthrax LF prot: blocks Bacillus anthracis lethal factor protease; hit rate 0.12% among 360,000; multiplex microsphere protease cleavage assay, LF; inhibition, % at 10 µM; AID 588501; P15917; note: plate controls were buffer without enzyme for full effect and enzyme alone for no effect
Target sequence (P15917 whole entry, looked up): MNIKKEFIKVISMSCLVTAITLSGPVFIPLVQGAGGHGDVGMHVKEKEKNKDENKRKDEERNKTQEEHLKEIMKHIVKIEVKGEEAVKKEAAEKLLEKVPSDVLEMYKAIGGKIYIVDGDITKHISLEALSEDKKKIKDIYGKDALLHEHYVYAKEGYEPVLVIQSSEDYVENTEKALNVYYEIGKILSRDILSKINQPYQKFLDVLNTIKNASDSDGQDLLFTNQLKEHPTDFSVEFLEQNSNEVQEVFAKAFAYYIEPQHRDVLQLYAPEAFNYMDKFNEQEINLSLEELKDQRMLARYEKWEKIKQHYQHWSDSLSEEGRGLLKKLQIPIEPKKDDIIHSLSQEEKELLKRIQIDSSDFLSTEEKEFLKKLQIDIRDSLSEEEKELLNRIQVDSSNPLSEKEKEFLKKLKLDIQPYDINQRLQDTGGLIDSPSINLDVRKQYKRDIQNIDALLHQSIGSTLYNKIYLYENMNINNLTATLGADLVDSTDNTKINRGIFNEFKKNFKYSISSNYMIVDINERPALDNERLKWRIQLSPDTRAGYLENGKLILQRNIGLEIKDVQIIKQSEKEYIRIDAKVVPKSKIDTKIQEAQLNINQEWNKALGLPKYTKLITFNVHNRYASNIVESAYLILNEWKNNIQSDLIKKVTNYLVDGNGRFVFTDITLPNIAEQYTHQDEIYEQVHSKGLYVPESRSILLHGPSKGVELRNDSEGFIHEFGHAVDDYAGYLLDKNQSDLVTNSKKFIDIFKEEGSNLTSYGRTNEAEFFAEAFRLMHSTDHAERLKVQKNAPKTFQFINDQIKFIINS
BoNT-F LC inh: blocks Botulinum neurotoxin F light chain protease. Multiplex microsphere protease cleavage assay, flow cytometry. inhibition, % at 10 µM. hit rate 0.22% among 360,000; in the data active = inhibition above about 35%, passing the limit was not always enough; inconclusive = no clear call, values can overlap the other calls; note: plate controls were buffer without enzyme for full effect and enzyme alone for no effect
MazF activator: increases E. coli MazEF RNase cleavage of RNA | P0AE70 | FAM/BHQ RNA-DNA oligo cleavage fluorescence, 5 h | activation, % at 20 µM | hit rate 0.32% among 350,000; in the data active = activation above about 50%
BoNT-A LC inh2: blocks Botulinum neurotoxin A light chain protease | inhibition, % at 10 µM | multiplex microsphere protease substrate cleavage, flow cytometry | hit rate 0.17% among 360,000; note: plate controls were buffer without enzyme for full effect and enzyme alone for no effect
* hit, by the source's call. Cut-off read from the data, not from the text of the source, unless noted: active = inhibition above about 30%; inconclusive = no clear call, values can overlap the other calls; inactive = below that.

Results for Cc1ccc(CNC(=O)CN2C(=O)NC(C)(c3ccc(Cl)cc3)C2=O)cc1 (centres undefined) ?
Bead autofluor: 3843; DUSP3 inh: 6; Anthrax LF prot: 16; BoNT-F LC inh: -25; MazF activator: -6; BoNT-A LC inh2: 0

How did COc1ccc(Nc2nnc(-c3ccc(C(N)=O)cc3)c3ccccc23)cc1 do in these assays?
Bead autofluor: 3840; DUSP3 inh: 31; Anthrax LF prot: 7; BoNT-F LC inh: 6; MazF activator: 2; BoNT-A LC inh2: 2

How did O=C(Nc1ccc(O)cc1)c1cc(S(=O)(=O)N2CCCC2)ccc1Cl do in these assays?
Bead autofluor: 20180*; DUSP3 inh: -4; Anthrax LF prot: 0; BoNT-F LC inh: 10; MazF activator: 10; BoNT-A LC inh2: 6

Results for COc1cc(/C=C2\SC(=S)N(CCC(=O)N3CCCCC3)C2=O)cc(OC)c1OC ?
Bead autofluor: 5345; DUSP3 inh: -25; Anthrax LF prot: 28; BoNT-F LC inh: 18; MazF activator: 8; BoNT-A LC inh2: 30*

Results for CCCCSc1nc2c(cc1C#N)CCC2 ?
Bead autofluor: 20908*; DUSP3 inh: -13; Anthrax LF prot: -1; BoNT-F LC inh: -3; MazF activator: -13; BoNT-A LC inh2: -1

Results for CC(C)Cn1cc(C(=O)N2CCN(c3ccccn3)CC2)c2c3ccccc3n(C)c2c1=O ?
Bead autofluor: 16320*; DUSP3 inh: 4; Anthrax LF prot: 0; BoNT-F LC inh: 4; MazF activator: 1; BoNT-A LC inh2: 1

How did COc1ccc(C2C(=O)N(C3CCCCCC3)CC(=O)N2Cc2ccccc2)cc1OC (centres undefined) do in these assays?
Bead autofluor: 19721*; DUSP3 inh: 43; Anthrax LF prot: -2; BoNT-F LC inh: 0; MazF activator: 2; BoNT-A LC inh2: 1

Results for CN(C)C(=O)CCc1ccc2c3c([nH]c2c1)[C@]1(CCC2CCCC2)[C@@H](C(=O)N2CCOCC2)C[C@H](CC(=O)NC(C)(C)C)C(=O)N1CC3 ?
Bead autofluor: 4084; Anthrax LF prot: -6; BoNT-F LC inh: -2; MazF activator: 59*; BoNT-A LC inh2: -1

Results for Clc1ccc(CSc2nnc(-c3ccncc3)s2)cc1 ?
Bead autofluor: 5659; DUSP3 inh: 3; Anthrax LF prot: 6; BoNT-F LC inh: -3; MazF activator: -3; BoNT-A LC inh2: -1

Results for CN(Cc1ccccc1)C(=O)CN1C(=O)COc2ccc(S(=O)(=O)N3CCCC3)cc21 ?
Bead autofluor: 5400; DUSP3 inh: -2; Anthrax LF prot: -4; BoNT-F LC inh: 2; MazF activator: 4; BoNT-A LC inh2: 0

Results for Cc1cccc(S(=O)(=O)Nc2cccc(-c3cn4ccsc4n3)c2)c1 ?
Bead autofluor: 3456; DUSP3 inh: 14; Anthrax LF prot: 2; BoNT-F LC inh: 8; MazF activator: 2; BoNT-A LC inh2: 0

Results for COc1ccc(N=Cc2nc(-c3ccccc3)oc2OC(C)=O)cc1 ?
Bead autofluor: inconclusive; DUSP3 inh: 8; Anthrax LF prot: 5; BoNT-F LC inh: inconclusive; MazF activator: -25; BoNT-A LC inh2: 1

Results for COC(=O)c1sc2nc(N)c(C#N)cc2c1N ?
Bead autofluor: 2235; DUSP3 inh: 2; Anthrax LF prot: -1; BoNT-F LC inh: 0; MazF activator: 7; BoNT-A LC inh2: 1

What do the screens show for `Cc1oc2cc(O)ccc2c(=O)c1N1C(=O)c2ccccc2C1=O`?
Bead autofluor: 19700*; DUSP3 inh: -9; Anthrax LF prot: -3; BoNT-F LC inh: -1; MazF activator: 0; BoNT-A LC inh2: 1

Results for CC1(C(=O)Nc2c(F)c(F)c(F)c(F)c2F)CC1(Br)Br (centres undefined) ?
Bead autofluor: 4037; DUSP3 inh: 17; Anthrax LF prot: 31*; BoNT-F LC inh: inconclusive; MazF activator: -3; BoNT-A LC inh2: 2

How did Cc1ccc(CNC(=O)C2CC(=O)OC23CCCC3)c(C)c1 (centres undefined) do in these assays?
Bead autofluor: 16440*; DUSP3 inh: 9; Anthrax LF prot: -3; BoNT-F LC inh: 2; MazF activator: -2; BoNT-A LC inh2: 0

How did CN(C(=O)COC(=O)C1CCN(S(=O)(=O)c2cccs2)CC1)C1CCS(=O)(=O)C1 (centres undefined) do in these assays?
Bead autofluor: 20892*; DUSP3 inh: -2; Anthrax LF prot: -3; BoNT-F LC inh: 6; MazF activator: 0; BoNT-A LC inh2: inconclusive

Results for Nn1c(SCc2nc3ccccc3[nH]2)nnc1-c1ccccc1 ?
Bead autofluor: inconclusive; DUSP3 inh: 15; Anthrax LF prot: -6; BoNT-F LC inh: 1; MazF activator: 5; BoNT-A LC inh2: 2

Results for COc1ccc(C)cc1NC(=O)CN(c1ccccc1)S(C)(=O)=O ?
Bead autofluor: inconclusive; DUSP3 inh: 18; Anthrax LF prot: -9; BoNT-F LC inh: -6; MazF activator: 4; BoNT-A LC inh2: 0

Results for CCOC(=O)C1CCN(C(=O)CC(C)S(=O)(=O)c2ccc3c(c2)NC(=O)CO3)CC1 (centres undefined) ?
Bead autofluor: 5393; DUSP3 inh: 15; Anthrax LF prot: 3; BoNT-F LC inh: 0; MazF activator: 8; BoNT-A LC inh2: 2

Results for O=C(Nc1ccc(Br)cc1)N1CCCCCC1 ?
Bead autofluor: 5986; DUSP3 inh: 36; Anthrax LF prot: -2; BoNT-F LC inh: -8; MazF activator: -1; BoNT-A LC inh2: -1

How did CCOC(=O)Nc1ccc2c(c1)N(C(=O)CN1CCN(C)CC1)c1ccccc1S2 do in these assays?
Bead autofluor: 9970; DUSP3 inh: 7; Anthrax LF prot: -1; BoNT-F LC inh: 1; MazF activator: 4; BoNT-A LC inh2: 1

What do the screens show for `O=C1/C(=C\c2ccc(-c3ccccc3Cl)o2)SC(=S)N1CC1CCCO1` (centres undefined)?
Bead autofluor: 4106; DUSP3 inh: 3; Anthrax LF prot: 59*; BoNT-F LC inh: -46; MazF activator: -9; BoNT-A LC inh2: 189*

What do the screens show for `COc1ccc(C(=O)NCc2ccccc2OC)cc1`?
Bead autofluor: 21799*; DUSP3 inh: 9; Anthrax LF prot: -4; BoNT-F LC inh: 2; MazF activator: 2; BoNT-A LC inh2: 6

How did CC(C)[C@H](NC(=O)Nc1ccc2c(c1)OCCO2)C(=O)O do in these assays?
Bead autofluor: 20779*; DUSP3 inh: 2; Anthrax LF prot: -2; BoNT-F LC inh: 1; MazF activator: -4; BoNT-A LC inh2: -1

Results for CCOC(=O)C1CCN(Cc2ccc(C(=O)OC)cc2)CC1 ?
Bead autofluor: 23791*; DUSP3 inh: -5; Anthrax LF prot: -2; BoNT-F LC inh: -3; MazF activator: 1; BoNT-A LC inh2: -1

What do the screens show for `Cc1ccc(C(NC(=O)/C=C\c2ccc3c(c2)OCO3)C(=O)Nc2ccc3c(c2)OCO3)cc1` (centres undefined)?
Bead autofluor: 11358; DUSP3 inh: 2; Anthrax LF prot: 0; BoNT-F LC inh: -4; MazF activator: 5; BoNT-A LC inh2: -1

How did CC(C)[C@H](NC(N)=O)C(=O)Nc1ccc2c(c1)CCC2 do in these assays?
Bead autofluor: 2890; DUSP3 inh: -3; Anthrax LF prot: 1; BoNT-F LC inh: 4; MazF activator: 1; BoNT-A LC inh2: 1
